Data from PubChem BioAssay.
The list shows a part of the results. Unmarked numbers belong to inactive results. The source made the active and inactive calls. Cut-off read from the data, not from the text of the source: active = inhibition above about 22%; inactive = the rest.

Assay: HEK cell viability loss – luminescence, cytotoxicity control for IDE inhibitor project (AID 449730);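 note: 0% = vehicle wells and 100% = reference cytotoxic drug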
Settings: HEK293 cytotoxicity, ATP luminescence; at 5.59 µM; active compounds read high

Row | Compound | inhibition
1 | COc1ccc(N2CCN(C(=O)/C(C#N)=C/c3ccccc3)CC2)cc1 | 5.82%
2 | CCOC(=O)CC1C(=O)NCCN1c1nc2c(C)cccn2c(=O)c1/C=C1\SC(=S)N(C(C)CC)C1=O (stereo not given) | 41.5% (active)
3 | CC(C(=O)c1ccc(-c2ccccc2)cc1)[n+]1cccc(Br)c1 (stereo not given) | 14.3%
4 | Cc1cc(Cl)ccc1OCCCC(=O)NCc1ccncc1 | 14.7%
5 | O=C(Nc1ccc(Cl)c(Cl)c1)N1CC=C(c2ccccc2)CC1 | 8.42%
6 | Cn1c2ccccc2c2cc(/C=C(\NC(=O)c3ccccc3)C(=O)NCC(=O)O)ccc21 | 5.76%
7 | CCCCc1cc(=O)oc2c(C)c(OCC(=O)N3CCC(C(N)=O)CC3)ccc12 | 11.7%
8 | O=C(C1=C[C@H](c2coc3ccccc3c2=O)C[C@H](OCc2ccc(CO)cc2)O1)N1CCN(Cc2ccccc2)CC1 | 17.5%
9 | NC(=O)c1c(Nc2nc3c(F)cccc3s2)sc2c1CCCC2 | 5.16%
10 | CC(=O)c1cc(NC(=O)c2ccccc2)c(=O)oc1/C=C/N(C)C | 5.05%
11 | Cc1c(-c2cccc(Cl)c2)nc2ccccc2c1C(=O)OCC(=O)N(C)C1CCS(=O)(=O)C1 (stereo not given) | 14.1%
12 | O=C(Nc1ccc(Sc2ccc(Br)cc2)cc1)c1ccco1 | 20.9%
13 | O=C(N/N=C/c1ccc(OC(=O)c2ccccc2Cl)cc1)c1ccc(O)cc1 | 6.4%
14 | CCCc1nc(SCC(=O)Nc2ccc(S(=O)(=O)N(C)C)cc2)c2ccccc2n1 | 21.9%
15 | Cc1nn(C)cc1C(=O)c1ccccc1 | 5.03%
16 | N#C/C(=C\c1ccc(N2CCOCC2)o1)C(=O)N1CCOCC1 | 8.42%
17 | COc1cc(/C=C(\C#N)c2nc3ccccc3[nH]2)ccc1O | 21.9%
18 | O=C(CCc1ccc(S(=O)(=O)N2CCOCC2)cc1)Nc1ccc2ccccc2c1 | 13.4%

Row | Compound | inhibition
19 | Cc1cccc(-n2c(Cc3cc(=O)[nH]c(=O)[nH]3)nnc2SCC(=O)Nc2cccc(C(F)(F)F)c2)c1 | 3.28%
20 | Cc1c(C(=O)Nc2cccc(-c3nnc4n3CCCCC4)c2)oc2ccccc12 | 21.4%
21 | CS(=O)(=O)N(Cc1ccccc1)c1ccc(C(=O)NN=C2CCCCCC2)cc1 | 6.18%
22 | CCN1/C(=C/c2ccc3ccc(C)cc3[n+]2CC)Sc2ccccc21 | 107% (active)
23 | Cc1cccc(N2CCN(C(=O)c3cccc(N4C(=O)C5C6C=CC(C6)C5C4=O)c3)CC2)c1C (stereo not given) | 17.6%
24 | CN1/C(=c2/s/c(=C3/C(=O)N(c4ccccc4)NC3=Nc3ccccc3)n(C)c2=O)C(C)(C)c2ccccc21 | 11.6%
25 | CN(C)c1ccc(/C=C2\NC(=S)N(Cc3ccccc3)C2=O)cc1 | 24.2% (active)
26 | CC1(C)Cc2cccc(OCC(=O)N3CCN(c4ccc([N+](=O)[O-])cc4)CC3)c2O1 | 19.7%
27 | CCCC(=O)Nc1c(O)c2ccccc2[nH]c1=O | 9.27%
28 | COc1cc(/C=C2/SC(=S)N(Cc3ccccc3)C2=O)cc(OC)c1O | 19.6%
29 | CCOc1cc2c(Cl)ncnc2c(OCC)c1OCC | 6.67%
30 | CCC(=C/c1sc2ccc3ccccc3c2[n+]1C)/C=C1\Sc2ccc3ccccc3c2N1C | 110% (active)
31 | Cc1ccc2c(c1)c1ncnc(N3CCc4ccccc4C3)c1n2C | 7.19%
32 | CCN(CC)c1ccc2cc(C(N)=O)/c(=N\NC(=O)c3ccncc3)oc2c1 | 28.8% (active)
33 | O=C(/C=C/c1ccc(OCc2c(F)cccc2Cl)cc1)N1CCOCC1 | 67.9% (active)
34 | C=CCC1=C/C(=C\c2c(N)n3nc(CC(=O)N4CCOCC4)sc3nc2=O)C=C(OC)C1=O | 12.5%
35 | Oc1ccc(-c2onc3ccc(Cl)cc23)cc1 | 12.7%
